According to PubChem BioAssay (NCI):
Compounds without any hit were thinned out: in the full panel of roughly 83,000, 20% have a hit.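 Cell lines were cultured in 96-well plates, exposed to a single compound concentration, and assessed for percent growth 48 hours later.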 Values without a mark were called inactive. Activity calls are given as the source filed them. The calls were made as follows: active = growth percent below 10; inactive = the rest.

Columns and labels:
Test in all cases: NCI-60 one-dose screen, 48 h (100 = growth as untreated, 0 = no growth, -100 = all killed)
Conditions in all cases: 10 µM
RPMI-8226 leukemia = system: RPMI-8226 leukemia
OVCAR-8 ovarian = system: OVCAR-8 ovarian
OVCAR-5 ovarian = system: OVCAR-5 ovarian
OVCAR-4 ovarian = system: OVCAR-4 ovarian
SK-OV-3 ovarian = system: SK-OV-3 ovarian
IGROV1 ovarian = system: IGROV1 ovarian
OVCAR-3 ovarian = system: OVCAR-3 ovarian
HS 578T breast = system: HS 578T breast
NCI/ADR-RES ovarian = system: NCI/ADR-RES ovarian
T-47D breast = system: T-47D breast
BT-549 breast = system: BT-549 breast
MDA-MB-435 melanoma = system: MDA-MB-435 melanoma
SW-620 colon = system: SW-620 colon
MCF7 breast = system: MCF7 breast
HCT-116 colon = system: HCT-116 colon
HCC-2998 colon = system: HCC-2998 colon
KM12 colon = system: KM12 colon

Row | SMILES | growth (RPMI-8226 leukemia) | growth (OVCAR-8 ovarian) | growth (OVCAR-5 ovarian) | growth (OVCAR-4 ovarian) | growth (SK-OV-3 ovarian) | growth (IGROV1 ovarian) | growth (OVCAR-3 ovarian) | growth (HS 578T breast) | growth (NCI/ADR-RES ovarian) | growth (T-47D breast) | growth (BT-549 breast) | growth (MDA-MB-435 melanoma) | growth (SW-620 colon) | growth (MCF7 breast) | growth (HCT-116 colon) | growth (HCC-2998 colon) | growth (KM12 colon)
1 | Cc1ccc(NC(=O)Nc2c(Cl)cccc2Cl)cn1 | 62.9% | 111% | 119% | 135% | 116% | 85.9% | 106% | 97.8% | 105% | 96.8% | 118% | 38.3% | 127% | 91.8% | 104% | 104% | 105%
2 | Oc1[nH]c2ccc(Cl)cc2c1/C=c1/ccc2c(c1)N=C(c1cccs1)N=2 | 48% | 52.2% | 89.3% | 52.3% | 87.5% | 61% | 56.1% | 59.5% | 64.3% | 59.4% | 57.4% | 39% | 85.9% | 10.1% | 52.9% | 88.6% | 58%
3 | Cc1c(Cl)cccc1NC(=O)c1sc2nc3c(cc2c1N)C(=O)CCC3 | 5.08% (active) | 13.5% | 31.8% | 40.4% | 14.4% | 9.61% (active) | -40.1% (active) | 17.1% | 2.57% (active) | 54.5% | 49.9% | -43.6% (active) | 18.3% | 13.5% | 14.3% | 25.8% | 11.1%
4 | Cc1ccc(S(=O)(=O)OCCN(CCOS(=O)(=O)c2ccc(C)cc2)c2c[nH]c(=O)[nH]c2=O)cc1 | 100% | 103% | 102% | 97.9% | 100% | 112% | 120% | 140% | 112% | 100% | 112% | 103% | 110% | 99.2% | 108% | 128% | 116%
5 | N#CC1=C(Nc2ccccc2Cl)SC(c2ccccc2O)NC1=O (stereo unspecified) | 97.1% | 111% | 105% | 111% | 116% | 102% | 127% | 116% | 110% | 111% | 111% | 120% | 105% | 105% | 109% | 109% | 116%
6 | COC(=O)C1(C)Cc2cc(OC(C)=O)c(OC(C)=O)cc2N1 (stereo unspecified) | 23.6% | 85.2% | 118% | 57.8% | 98.4% | 27.1% | 67.2% | 88.7% | 80.6% | 42.6% | 98.8% | 73.9% | 58.6% | 51.7% | 35.1% | 112% | 85.9%
7 | O=[N+]([O-])c1ccc(Oc2cc(Cl)c(Cl)cc2Cl)c(C(F)(F)F)c1 | 97.3% | 97.8% | 87% | 93.8% | 103% | 96.5% | 105% | 104% | 109% | 107% | 110% | 95.6% | 106% | 97.9% | 102% | 123% | 101%
8 | CC(=O)C1CCC2C3CC(F)C4=CC(=O)CCC4(C)C3C(O)CC12C (stereo unspecified) | 83.4% | 94.2% | 105% | 98.6% | 83.9% | 97.2% | 114% | 122% | 94.9% | 119% | 91.2% | 102% | 109% | 94.5% | 89.9% | 105% | 111%
